This note sets out measurements from PubChem BioAssay AID1135 (Sanford-Burnham Center for Chemical Genomics, 2008).

About 65 (0.03%) of roughly 200,000 compounds were called active. Only a selection was taken, and actives are over-represented in it overall. Values without a mark were called inactive.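 How the source made its calls: active means over 50% inhibition of tissue-nonspecific alkaline phosphatase at 20 µM in the single-dose screen; inactive means the rest.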

For this assay, the target named is Alkaline phosphatase, tissue-nonspecific isozyme (Homo sapiens) (UniProt P05186). Description: blockers of alkaline phosphatase TNAP activity – biochemical, luminescent, high phosphate acceptor level, uHTS, primary screen (AID 1135).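 Further: plate controls were DMSO wells for no effect and EDTA-quenched wells as full inhibition for full effect.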 As to conditions: purified TNAP, CDP-star luminescence, 1 M DEA; at 20 µM; active compounds read high.
Chain of Alkaline phosphatase, tissue-nonspecific isozyme (Homo sapiens) (P05186 whole entry, looked up): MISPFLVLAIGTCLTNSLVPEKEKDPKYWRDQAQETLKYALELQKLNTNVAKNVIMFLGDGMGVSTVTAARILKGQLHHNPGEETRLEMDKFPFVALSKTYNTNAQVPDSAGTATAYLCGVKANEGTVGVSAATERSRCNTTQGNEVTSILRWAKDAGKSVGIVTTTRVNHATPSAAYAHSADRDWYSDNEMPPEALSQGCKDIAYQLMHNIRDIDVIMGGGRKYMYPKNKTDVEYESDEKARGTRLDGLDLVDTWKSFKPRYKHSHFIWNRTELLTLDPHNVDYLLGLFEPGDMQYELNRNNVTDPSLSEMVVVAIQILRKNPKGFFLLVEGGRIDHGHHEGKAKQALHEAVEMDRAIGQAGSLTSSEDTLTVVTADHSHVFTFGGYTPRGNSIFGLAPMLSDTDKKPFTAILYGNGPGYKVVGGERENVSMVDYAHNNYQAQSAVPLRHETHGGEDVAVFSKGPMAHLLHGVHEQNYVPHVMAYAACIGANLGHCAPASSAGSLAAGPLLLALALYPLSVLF
The term inhibition denotes the drop in the measured response relative to a control, in per cent. On to `O=C1CCC/C(=N\NC(=O)NC2CCCCC2)C1`, for which the inhibition was 3.6%. Next, `CC(=O)Nc1ccc(Nc2c3ccccc3nc3ccccc23)cc1`: 2.2%; `CCOc1ccc(S(=O)(=O)Nc2ccncc2)c(C)c1C`: -3.2%. Turning to `Cc1cc(=O)oc2c1c(C)nn2-c1ccc(Cl)cc1`, the inhibition is -6.1%. For `CN1CCN(C(=O)N2c3ccccc3CCc3ccccc32)CC1`, the inhibition was -5.7%.

Take `O=C(Nc1cccnc1)c1cc2cc(Br)ccc2oc1=O`: the inhibition is -1.6%. Consider `COC(=O)c1c(NC(=O)c2c(Cl)cnn2C)sc(C)c1C`, for which the inhibition is -0.7%. Next, `CCS(=O)(=O)C1=NSC2=NC(=O)/C(=C\c3cc(C)n(-c4cccc(OC)c4)c3C)C(=N)N21`: 1.7%; `O=C(N/N=C/c1ccc([N+](=O)[O-])cc1)C(=O)N1CCCC1`: 1.8%.

`O=C(CCc1ccc(S(=O)(=O)N2CCOCC2)cc1)NN=C1CCCCCCC1`: the inhibition was -2%.

Take `CCc1nnc(NC(=O)CCCSc2nc3ccccc3[nH]2)s1`: the inhibition was -4.4%. Next, `C(=N\N1CCN(c2ccccn2)CC1)/C1=C(N2CCOCC2)C(=C/c2ccccc2)/CC1`: -0.3%; `Cc1cc(C)c(NC(=O)c2oc3ccccc3c2COc2ccccc2)c(C)c1`: 0.7%; `Cc1cc(-c2n[nH]c(=S)n2-c2ccc(C)c(C)c2)no1`: -3%. In the case of `Cc1cccc(N2CCN(c3ccc(NC(=O)/C=C\C(=O)O)cc3)CC2)c1`, the inhibition is -4.5%. Next, `O=C(NCc1cccs1)C(=O)NCC1OCCCN1S(=O)(=O)c1ccc(F)cc1` (stereo unspecified): 0.7%; `Cc1cccc(C(=O)OCC(=O)Nc2sc3c(c2C#N)CCC3)c1`: 5.2%. On to `COc1cc2sc(C)nc2cc1C`, for which the inhibition is -3.9%. Next, `COc1cc(C2OC(c3cc(OC)c(OC)c(OC)c3)C(C)C2C)cc(OC)c1OC` (stereo unspecified): -2.4%; `C=CCNc1scc(-c2ccccc2)[n+]1CC=C`: -7.7%; `Cc1ccc(NC(=O)CSCC(=O)NC2CCCCC2)cc1`: -0.6%. For `CCNC(=O)CC1C(=O)N(c2ccc(F)cc2)C(=O)N1CCc1sccc1C` (stereo unspecified), the inhibition was 3.2%. In the case of `CCOC(=O)C1C(c2ccc(Cl)cc2)NC(=S)NC1(O)C(F)(F)F` (stereo unspecified), the inhibition is 4.4%. On to `Cn1cnnc1Sc1ccc(S(C)(=O)=O)cc1[N+](=O)[O-]`, for which the inhibition was 3.1%. For the compound `Nc1nnnn1CC(=O)N/N=C/c1ccc(-c2cccc(Cl)c2)o1`, the inhibition was -2.3%. With `O=c1oc(/C=C/c2ccccc2)nc2ccccc12`, the inhibition was 0%. Next, `CC(=O)c1c(C)[nH]c(C(=O)OCC(=O)Nc2sc3c(c2C#N)CCCC3)c1C`: 50.6% (active); `Cc1ccc(SCCC(=O)NC(C(C)C)C(C)C)cc1`: -0.8%; `CCOn1c(=O)c(=O)n(O)c2ccccc21`: -6.3%. Regarding `COCCn1c(=NC(=O)c2ccccc2[N+](=O)[O-])sc2cc(S(C)(=O)=O)ccc21`, the inhibition is 3.3%.

As to `CCc1ccc(CN2C(=O)c3ccccc3C2C(=O)NCC2CCCO2)cc1` (stereo unspecified), the inhibition is 2.3%. Next, `O=C(C(=O)N1CCc2ccccc2C1)c1c[nH]c2ccccc12`: 40.6%; `Cc1ccc(C(=O)COC(=O)CCCC(=O)NC2CCCCC2)cc1[N+](=O)[O-]`: -4.3%.

With `OC(CN=c1sc2ccccc2n1CC(O)COc1ccccc1)COc1ccccc1` (stereo unspecified), the inhibition was -2%. For `CCOc1ccc(NC(=O)CSc2ncnc3c2sc2ccccc23)cc1`, the inhibition is -1.9%. The result for `CSCCC(NC(=O)c1cc([N+](=O)[O-])cc([N+](=O)[O-])c1)c1nc2ccccc2[nH]1` (stereo unspecified) reads -6.8%. In the case of `O=C(c1cc(Cl)cc(Cl)c1)N1CCC(=O)N(C(COCc2ccccc2)Cc2ccccc2)CC1` (stereo unspecified), the inhibition was -3.9%.

Consider `Cc1ccc(OCc2n[nH]c(=S)n2-c2ccccc2)cc1`, for which the inhibition was -3.4%. Next, `COc1ccc(CCNC2=C(Cl)C(=O)N(Cc3ccccc3)C2=O)cc1OC`: 0.7%; `O=C(COc1ccccc1)Nc1ccc(N2CCN(C(=O)c3cccs3)CC2)cc1`: -2.1%. `CCN(CC)P(=O)(Nc1ccc(SC(F)F)cc1)c1ccc(N(C)C)cc1NC(=O)c1ccco1` (stereo unspecified): the inhibition is -7.3%. Turning to `CCOC(=O)c1ccccc1N1C(=O)C2Sc3[nH]c(=O)sc3C(/C=C/c3ccccc3)C2C1=O` (stereo unspecified), the inhibition was 4.9%. Next, `O=C(/C=C/c1ccccc1Cl)Nc1ccc(S(=O)(=O)Nc2ncccn2)cc1`: -0.8%. The result for `O=C(COc1cc(Cl)c(Cl)cc1Cl)NC(=O)NC1CCCC1` reads 0.7%; that for `Cc1[nH]c2ccccc2c1C(=O)COC(=O)c1c(-c2ccccc2)noc1C`, -2.1%. Take `O=C(/C(=C/c1cccc(Cl)c1)c1nc2ccccc2[nH]1)c1ccccc1`: the inhibition was -1.2%. `CCn1c(SCC(=O)Nc2nc(C)cs2)nnc1C(C)NC(=O)c1ccccc1` (stereo unspecified): the inhibition was -5.3%. Next, `C/C(=N\N=C(N)N)c1ccc(Cl)cc1`: -5.8%.

Consider `CCC(C)(C)NC(=O)CN(C(=O)CCC(=O)Nc1cc(C)ccn1)c1ccc2c(c1)OCCO2`, for which the inhibition is -6%.

For the compound `CCOCCCNC(=O)C(NC(=O)Cc1c[nH]c2ccccc12)c1ccc(OC)cc1` (stereo unspecified), the inhibition is 2.4%. On to `O=[N+]([O-])c1ccc(N/N=C2/CCCCC2c2ccccn2)c([N+](=O)[O-])c1` (stereo unspecified), for which the inhibition was 4%. For the compound `COC(=O)c1nn(-c2cccc(Cl)c2)ccc1=O`, the inhibition is -8.9%. The result for `Cc1cc(C)n(-c2ccc3nncn3n2)n1` reads -4%; that for `Cc1ccc([N+](=O)[O-])c(OCCCNCC(C)O)c1` (stereo unspecified), -0.7%. For the compound `CCCCn1c(N)c(N(CC)C(=O)/C=C/c2ccco2)c(=O)[nH]c1=O`, the inhibition is 1.1%.

Turning to `C[C@@H](O)c1nc2ccccc2n1N`, the inhibition was -1.1%. Take `Cc1ccc(S(=O)(=O)NC2(C(F)(F)F)NC(=O)N(CCc3ccccc3)C2=O)cc1` (stereo unspecified): the inhibition was -6.1%. For `CCCCC(CC(C)O)c1n[nH]c(=S)n1-c1ccccc1` (stereo unspecified), the inhibition was 7.9%.

Regarding `CC(=O)Nc1ccc(NC(=O)C(C)OC(=O)c2ccccc2C(=O)c2ccc(Cl)c([N+](=O)[O-])c2)cc1` (stereo unspecified), the inhibition was 0.3%.

Regarding `Cc1ccc(-c2nc(-c3cccnc3)sc2CC(=O)Nc2ccc(C)c(Cl)c2)cc1`, the inhibition is -1.4%. Take `CC(=O)c1cnc(SCC(=O)O)nc1C`: the inhibition is -1.6%.
